FMDV antiviral = foot and mouth disease virus antiviral activity; AID 1159524; FMDV antiviral cell-based qHTS; 410,000 tested, 1.2% active; Potency, µM (highest dose often 57.9 µM), hits mostly inhibitors; calls by dose curve; tested in HEK293T cells; also: read-out not given here; nearly all actives have a fitted effect of over 45% in size
LASV entry inh = Lassa virus entry inhibition | Lassa virus pseudotype entry inhibition, cell reporter | Potency, µM (top dose mostly 37.9 µM), hits mostly inhibitors | 300,000 tested, 1.2% active | AID 540256; calls by dose curve; tested in HEK293 cells; also: nearly all actives have a fitted effect of over 50% in size
Marburg entry inh = inhibitors of Marburg virus binding or cell entry; Marburg virus pseudotyped entry inhibition, cell reporter; 300,000 tested, 1.8% active; Potency, µM (top dose mostly 37.8 µM), hits mostly inhibitors; calls by dose curve; tested in HEK293 cells
HCMV inh = human cytomegalovirus inhibition | AID 1259415 | 410,000 tested, 4.5% active | HFF cells, HCMV-luciferase reporter, 72 h; stronger effect = lower value | activity change, negative = inhibition, % at 57.5 µM; in the data active = activity change below about -60%; inconclusive = no clear call, values can overlap the other calls; inactive = above about -39%
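Human foreskin fibroblasts infected with luciferase-reporter HCMV at MOI 1 PFU/cell, compounds at two doses. Luciferase measured 72 h post infection; normalized to buffer-only basal and Salinomycin (10uM) controls.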
HCV inhibitor = HCV inhibition | Huh7.5.1 HCVcc-Cre infection, luciferase reporter, 44 h | Potency, µM (titrated, usually from 41.8 µM), hits mostly inhibitors | 340,000 tested, 3.4% active | AID 651820; active = well fitted inhibition curve with a large enough effect; inconclusive = small, poorly fitted or top-dose-only effect, or another doubt; inactive = no such curve, though single readings can be large or run the other way
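1,000 cells/well; 4 h culture; + compound; + HCVcc-Cre (~0.5 moi); 44 h; luciferase substrate, RT 15 min; read 15 sec.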
SARS PLP yeast = blocks SARS-CoV papain-like protease in a yeast assay | S. cerevisiae expressing SARS-CoV PLpro, growth rescue | Potency, µM (doses to about 32.9 µM), usual class: activators | 330,000 tested, 0.19% active; calls by dose curve; also: nearly all actives have a fitted effect of over 55% in size
Hits are given with their value; ! = not active in a repeat. Hits are enriched below; roughly 8% of the tested compounds scored in any of these assays.

Results for COc1ccc(OC)c(NC(=O)C2CCN(c3ncccn3)CC2)c1 ?
FMDV antiviral: inactive; LASV entry inh: inactive; Marburg entry inh: inactive; HCMV inh: inactive; HCV inhibitor: inactive; SARS PLP yeast: inactive

How did COc1ccc(C(=O)Nc2ccc(N3CCN(C(=O)C(C)C)CC3)cc2)cc1[N+](=O)[O-] do in these assays?
FMDV antiviral: inconclusive; LASV entry inh: inactive; Marburg entry inh: inconclusive; HCMV inh: inactive; HCV inhibitor: inactive; SARS PLP yeast: inactive

How did CCOc1ccccc1OCCCC(=O)N(C)CC(=O)Nc1cc(C)ccc1C do in these assays?
FMDV antiviral: inactive; LASV entry inh: inactive; Marburg entry inh: inactive; HCMV inh: -70; HCV inhibitor: inactive; SARS PLP yeast: inactive

Results for CCCCOc1ccc(C(=O)NCC2(c3ccc(OC)cc3)CCOCC2)cc1 ?
FMDV antiviral: inactive; LASV entry inh: 2.8µM; Marburg entry inh: inconclusive; HCMV inh: inactive; HCV inhibitor: inactive; SARS PLP yeast: inactive

How did CN(C)c1ccc(Nc2ncnc3sc4c(c23)CCCC4)cc1 do in these assays?
FMDV antiviral: inconclusive; LASV entry inh: inactive; HCMV inh: -90

Results for Cc1ccccc1N(Cc1cc(=O)[nH]c2ccccc12)C(=O)CCl ?
HCMV inh: -100.7; SARS PLP yeast: inactive

Results for Cc1ccc(NC(=O)C2CCC(CNC(=O)[C@@H]3Cc4ccccc4CN3)CC2)c(C)c1 (some centres undefined) ?
FMDV antiviral: inactive; HCMV inh: inactive; HCV inhibitor: inconclusive; SARS PLP yeast: inactive

How did CCOC(=O)C(C#N)(Cc1ccc2ccccc2n1)Cc1ccc2ccccc2n1 do in these assays?
FMDV antiviral: inactive; LASV entry inh: inactive; Marburg entry inh: inconclusive; HCMV inh: inactive; HCV inhibitor: inconclusive

What do the screens show for `N#Cc1nc(-c2cccc3ccccc23)oc1N1CCCCC1`?
FMDV antiviral: inactive; LASV entry inh: inactive; Marburg entry inh: inconclusive; HCMV inh: inactive; HCV inhibitor: inactive; SARS PLP yeast: inactive

How did COc1ccc(O)c(C2Nc3ccccc3-n3c(-c4ccccc4)c4c(=O)n(C)c(=O)n(C)c4c32)c1 (centres undefined) do in these assays?
FMDV antiviral: 40µM; LASV entry inh: inactive; Marburg entry inh: inactive; HCMV inh: inconclusive

What do the screens show for `COc1cccc(C(=O)N/N=C/c2ccc(Oc3ccc([N+](=O)[O-])cn3)c(OC)c2)c1`?
FMDV antiviral: inactive; LASV entry inh: inactive; Marburg entry inh: inconclusive; HCMV inh: inactive; HCV inhibitor: 10µM; SARS PLP yeast: inactive

How did Cc1ccc(C)c(NC(=O)CCCn2nc(C)c3sc4ccccc4c3c2=O)c1 do in these assays?
FMDV antiviral: inactive; LASV entry inh: inconclusive; Marburg entry inh: inconclusive; HCMV inh: inactive

Results for C=Cc1ccc(CN2C(=O)c3ccccc3Sc3ccc(C(=O)OCc4ccco4)cc32)cc1 ?
FMDV antiviral: inactive; LASV entry inh: inactive; HCMV inh: inactive

What do the screens show for `O=C(CNC(=O)c1ccccc1)N/N=C/c1ccc([N+](=O)[O-])o1`?
FMDV antiviral: inactive; LASV entry inh: inactive; Marburg entry inh: inactive; HCMV inh: -79.7; HCV inhibitor: inconclusive; SARS PLP yeast: inactive

How did CC(C)c1ccc(/C=C(\NC(=O)c2ccccc2)C(=O)NCCN2CCOCC2)cc1 do in these assays?
HCMV inh: inactive; SARS PLP yeast: inactive

What do the screens show for `CCOc1ccccc1N1CCN(Cc2c(C)n(C)n(-c3ccccc3)c2=O)CC1`?
FMDV antiviral: inactive; LASV entry inh: inactive; Marburg entry inh: inactive; HCV inhibitor: inactive; SARS PLP yeast: inactive

Results for CCOC(=O)C1C(=O)C=C(c2ccc(Br)cc2)CC1c1ccco1 (centres undefined) ?
FMDV antiviral: inconclusive; LASV entry inh: 14.6µM; Marburg entry inh: inconclusive; HCMV inh: inactive; HCV inhibitor: inactive; SARS PLP yeast: inactive

What do the screens show for `Cc1nc(-c2cccc(NC(=O)c3ccc(Br)o3)c2)cs1`?
FMDV antiviral: inactive; HCMV inh: inactive; HCV inhibitor: inconclusive; SARS PLP yeast: inactive

How did COc1ccc(NC(=O)Cc2ccc(Cl)cc2)cc1S(=O)(=O)N1CCCCC1 do in these assays?
FMDV antiviral: inactive; HCMV inh: inconclusive; HCV inhibitor: 14.1µM; SARS PLP yeast: inactive

What do the screens show for `Cc1ccc(CNC(=O)CN(C(=O)C2(C)CC(=O)N=C3C=CC=CN32)c2ccccc2F)cc1` (centres undefined)?
FMDV antiviral: inactive; LASV entry inh: inactive; Marburg entry inh: inactive; HCMV inh: inactive; HCV inhibitor: inactive; SARS PLP yeast: inactive

How did CCc1ccc(-n2nc(C)c3c2NC(=O)CSC3c2ccc(C(=O)OC)cc2)cc1 (centres undefined) do in these assays?
FMDV antiviral: inconclusive; LASV entry inh: inactive; Marburg entry inh: inactive; HCMV inh: inactive

Results for CC(C)c1cc(C(=O)NC2CCCc3c2cnn3-c2ccccc2F)no1 (centres undefined) ?
FMDV antiviral: inactive; HCMV inh: -88; HCV inhibitor: 11µM; SARS PLP yeast: inactive

What do the screens show for `C[C@H](NC(=O)c1[nH]cnc1C(=O)Nc1ccc(CNC(=O)OC(C)(C)C)cc1)C(=O)OCc1ccccc1`?
FMDV antiviral: 18µM; HCMV inh: inactive; HCV inhibitor: inconclusive; SARS PLP yeast: inactive

Results for Cc1ccc(/C=N/NC(=O)c2ccccn2)s1 ?
FMDV antiviral: inactive; LASV entry inh: inconclusive; Marburg entry inh: 6.5µM; HCMV inh: inactive; HCV inhibitor: inactive; SARS PLP yeast: inactive

Results for C=C(C)Cn1c(=O)c2c(nc3n2CCN3c2cccc(Cl)c2C)n(C)c1=O ?
FMDV antiviral: 22µM; LASV entry inh: inactive; Marburg entry inh: inactive; HCMV inh: inactive; HCV inhibitor: inconclusive; SARS PLP yeast: inactive

How did CCCSc1cc(N2CCCC2)nc(-c2ccccc2)n1 do in these assays?
FMDV antiviral: inactive; LASV entry inh: inactive; Marburg entry inh: inactive; HCMV inh: inactive; HCV inhibitor: inactive; SARS PLP yeast: inactive

What do the screens show for `CCCNC(=O)CSc1ccc(S(=O)(=O)N(C)C2CCCCC2)cn1`?
FMDV antiviral: inactive; HCMV inh: inactive

What do the screens show for `COc1ccccc1NC(=O)COc1ccc(/C=N/NC(=O)CSCc2ccc(Cl)cc2)cc1`?
FMDV antiviral: 18µM; LASV entry inh: inactive; Marburg entry inh: inconclusive; HCMV inh: inactive; HCV inhibitor: inconclusive; SARS PLP yeast: inactive

Results for COc1cc(Nc2cc3c(cn2)cc(-c2cccnc2)n3C)cc(C(F)(F)F)c1 ?
HCMV inh: inactive

How did COc1ccc(NC(=O)c2ccco2)cc1NC(=O)COc1ccc(Cl)c(C)c1 do in these assays?
FMDV antiviral: inactive; LASV entry inh: inactive; Marburg entry inh: inactive; HCMV inh: inactive

How did Cc1cc2oc(=O)cc(CN3CCCCC3C)c2cc1C(C)C (centres undefined) do in these assays?
FMDV antiviral: inactive; LASV entry inh: inconclusive; Marburg entry inh: inactive; HCMV inh: inactive; HCV inhibitor: 13µM; SARS PLP yeast: inactive

How did CC1=CC[C@@H](COc2ccccc2)O[C@@]2(C1)C(=O)N(Cc1ccc(Br)cc1)c1ccccc12 do in these assays?
Marburg entry inh: inactive

Results for CC(=O)c1ccc(-c2cc(F)cc3c2OC(CNC(=O)c2ccc[n+]([O-])c2)C3)s1 (centres undefined) ?
FMDV antiviral: inactive

Results for COc1ccc(CCNC(=O)c2ccc(Cl)c(S(=O)(=O)N3CCCC3)c2)cc1 ?
FMDV antiviral: inconclusive; HCMV inh: -74; HCV inhibitor: 11µM; SARS PLP yeast: inactive

Results for Cc1ccc(N2C(=O)c3cccc4c([N+](=O)[O-])ccc(c34)C2=O)c2cccnc12 ?
FMDV antiviral: inconclusive; HCMV inh: inconclusive; HCV inhibitor: inactive; SARS PLP yeast: inactive

Assay outcomes (PubChem)
